Source: PubChem
Most compounds without a hit are left out; they make up all but 15% or so of the library.
TDP1 cell CPT: DT40-hTDP1 cell growth loss with CPT | chicken DT40 Tdp1-/-;hTDP1 cells + 20 nM CPT, ATP luminescence, 48 h | Potency, µM (highest dose often 46.2 µM), hits mostly inhibitors | actives 12% (n = 420,000); further: nearly all actives have a fitted effect of over 55% in size
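Chicken DT40 Tdp1-/- cells stably complemented with human TDP1 were seeded at 400 cells/well in medium containing 20 nM camptothecin, exposed to pin-transferred compounds, and grown at 37 °C for at least 48 hr. Viability was read as ATP luminescence.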
VP16 counter: inhibits Gal4-VP16 luciferase reporter, ROR gamma counter-screen; Potency, µM (series often up to 53.6 µM), most hits filed as inhibitors; Drosophila S2 Gal4-VP16 UAS-luciferase, luminescence, 20 h; AID 2546; actives 3.5% (n = 310,000);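 further: Gal4-VP16 expression switched on by copper sulfate through the metallothionein promoter; nearly all actives have a fitted effect of over 50% in size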
ALOX12 inh: inhibitors of human 12S-lipoxygenase ALOX12; actives 1.1% (n = 580,000); Potency, µM (series often up to 108 µM), hits mostly inhibitors; purified 12hLO, xylenol orange hydroperoxide absorbance
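Purified human 12hLO at 150 nM in 25 mM Hepes, 0.01% Triton X-100, pH 7.0, preincubated 15 min at room temperature with compound. Reaction started with 40 uM arachidonic acid, 30 min at room temperature. Hydroperoxide measured by Fe-xylenol orange, 573/405 nm absorbance ratio.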
ELG1 repair inh: ELG1-dependent DNA repair inhibition. Potency, µM (titrated, usually from 46.1 µM), hits mostly inhibitors. actives 2.3% (n = 330,000). HEK293T ELG1-luciferase reporter, luminescence, 16 h; DNA damage induced by 5-fluorouridine. AID 504467; further: nearly all actives have a fitted effect of over 55% in size
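Overnight (16 hr) co-exposure of 2,000 cells/well to 5-fluorouridine and compound at 37 °C preceded detection. Luciferase was quantified via ONE-Glo luminescence; loss of signal denotes inhibition.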
DT40 TDP1 no CPT: qHTS for Inhibitors of human tyrosyl-DNA phosphodiesterase 1 (TDP1): qHTS in cells in absence of CPT; DT40 Tdp1-/- hTDP1 cells, no CPT, ATP luminescence, 48 h; Potency, µM (titrated, usually from 46.2 µM), most hits filed as inhibitors; actives 15% (n = 420,000); further: nearly all actives have a fitted effect of over 55% in size
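A cellular qHTS used chicken DT40 cells lacking endogenous Tdp1 but carrying stably transfected human TDP1. Compounds were applied without camptothecin, and cell growth kinetics were judged by ATP-dependent luminescence after ≥48 hr.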
RORg inh: blocks mouse ROR gamma transcriptional activity. Drosophila S2 Gal4-RORgamma UAS-luciferase reporter, 20 h. Potency, µM (top dose mostly 53.6 µM), hits mostly inhibitors. actives 5.4% (n = 310,000); further: nearly all actives have a fitted effect of over 60% in size
Target sequence (P51450 whole entry, looked up, the tested form may be a part): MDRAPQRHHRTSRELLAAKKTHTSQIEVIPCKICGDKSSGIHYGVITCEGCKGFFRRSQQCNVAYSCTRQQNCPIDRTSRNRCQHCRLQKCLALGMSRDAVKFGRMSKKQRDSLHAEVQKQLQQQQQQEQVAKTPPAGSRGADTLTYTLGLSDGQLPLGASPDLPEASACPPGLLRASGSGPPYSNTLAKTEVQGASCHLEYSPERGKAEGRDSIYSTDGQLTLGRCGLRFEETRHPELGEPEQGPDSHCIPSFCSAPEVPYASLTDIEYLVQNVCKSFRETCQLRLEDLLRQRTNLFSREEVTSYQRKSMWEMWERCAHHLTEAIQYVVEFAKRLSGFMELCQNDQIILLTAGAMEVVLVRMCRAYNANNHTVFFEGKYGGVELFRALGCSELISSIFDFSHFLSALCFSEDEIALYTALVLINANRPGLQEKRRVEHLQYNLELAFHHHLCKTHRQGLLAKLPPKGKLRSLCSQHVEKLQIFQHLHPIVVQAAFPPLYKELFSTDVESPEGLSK
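Using a luciferase readout, inhibitors were identified by reduced reporter activity in Drosophila cells coexpressing a copper-inducible Gal4–ROR gamma fusion and UAS-driven Photinus luciferase, incubated 20 hr after 700 uM copper sulfate.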
Numbers stand for hits; . = inactive; ? = inconclusive; / = not tested or not shown; [ ] = another dose, or the depositor's remark. The call rests on the fitted dose curve; in most records, active means well fitted curve in the direction sought with a large enough effect; inconclusive means small, poorly fitted or top-dose-only effect, or another doubt; inactive means no such curve, though single readings can be large; an effect the other way counts as inactive or inconclusive.

SMILES | TDP1 cell CPT | VP16 counter | ALOX12 inh | ELG1 repair inh | DT40 TDP1 no CPT | RORg inh
Fc1ccc(Sc2nc(-c3ccccc3)nnc2C(F)(F)F)cc1 | 5.8µM | 7.1µM | . | ? | 13µM | 5.6µM
COc1ccc(OCCn2c(C3CC(=O)N(c4ccc(F)cc4)C3)nc3ccccc32)cc1 (stereo not given) | 16.4µM | / | ? | / | 18.4µM | /
Clc1ccc(-c2cnc([C@@H]3COCCN3Cc3ccccc3)[nH]2)cc1 | / | / | . | / | / | /
CCC1Oc2ccc(NS(=O)(=O)c3ccc(Cl)cc3)cc2CN(Cc2ccc(F)cc2)C1=O (stereo not given) | / | / | . | / | / | /
Nc1ccc(Br)cc1-c1ccccc1 | / | / | . | / | / | /
Cc1c(Cl)cccc1N=C(N)N=C(N)N | ? | . | . | . | 23µM | ?
CC(=O)c1cc(C)c(OC(=O)c2ccccc2)c(C)c1 | ? | / | . | / | ? | /
COc1ccc(C[C@H](NC(=O)C2=C[C@@H](NC(=O)CS(=O)(=O)c3ccccc3)[C@@H](O)[C@H](O)C2)C(N)=O)cc1 | / | / | . | / | / | /
COc1ccc(F)cc1-c1ccc(C(=O)O)cc1 | / | / | .[12.5 µM] | / | / | /
O=C(NCc1ccc(Cl)cc1)c1ccc2c(Cl)c3c(nc2c1)CCCC3 | 16µM | / | . | / | ? | /
CCOC(=O)[C@@H]1[C@H]2COc3cc(OC)ccc3[C@@H]2N2C(=O)N(c3ccc(C(F)(F)F)cc3)C(=O)[C@@]12C | ? | . | . | . | 13µM | ?
CCOC(=O)c1c(NC(=O)CN2CCc3ccccc32)sc(C)c1CC | / | / | . | / | / | /
Cc1ccc(-c2cn(-c3cccc(Cl)c3)c(S(=O)(=O)CC(=O)Nc3ccccc3F)n2)cc1 | ? | / | . | / | ? | /
CCCc1ccc2oc(C(=O)N(Cc3nccn3C)C(C)C)c(C)c2c1 | 5.17µM | . | . | . | 2.06µM | 11.2µM
COc1ccc(OC)c(N(CC(=O)NC2CC3CCC2C3)S(=O)(=O)c2ccccc2)c1 (stereo not given) | ? | . | . | . | ? | .
O=C(Nc1nc2c(s1)CCCC2)c1cc(-c2ccncc2)nc2ccccc12 | ? | ? | . | ? | 16.4µM | ?
NC(=O)N/N=C\c1ccc([N+](=O)[O-])o1 | / | . | / | / | / | ?
O=S(=O)(Nc1nc2ccccc2nc1Nc1ccc(Br)cc1)c1cccs1 | / | / | . | / | / | /
O=c1c(Cl)c(Cl)cnn1Cc1nnc(-c2ccc(Cl)cc2)o1 | 0.82µM | ? | . | ? | 0.92µM | ?
CCc1ccc(C(=O)CN2C(=O)NC3(CCCCCC3)C2=O)cc1 | ? | / | ? | ? | 23µM | /
COc1ccc2oc(-c3ccccc3)c(C(=O)Nc3ccc(N(C)C(C)=O)cc3)c2c1 | / | / | . | / | / | /
FC(F)(F)c1cccc(NCc2n[nH]c(=S)n2C2CCCCC2)c1 | ? | . | ? | . | 13µM | 4.5µM
COc1ccc(C(=O)c2[nH]c(N)c(C(=O)NCCc3c[nH]c4ccccc34)c2-c2ccc(Cl)cc2)cc1 | 18.4µM | / | . | / | ? | /
CC1(C(=O)NS(=O)(=O)c2ccccc2)CCN1C(=O)CC(c1ccccc1)c1ccccc1 (stereo not given) | ? | / | . | / | ? | /
Fc1ccc(-c2nc(CSc3ncn[nH]3)co2)cc1 | / | / | . | / | / | /
SMILES | TDP1 cell CPT | VP16 counter | ALOX12 inh | ELG1 repair inh | DT40 TDP1 no CPT | RORg inh
COc1ccc(C(=O)Nc2ccc(Nc3ccccc3)cc2)cc1OC | . | . | . | . | . | .[1.91 µM]
C=CCNc1nc2c(c(=O)n(C)c(=O)n2C)n1Cc1ccc(F)cc1 | 2.3µM | 7.1µM | . | ? | 6.5µM | ?
CSc1cccc(NC(=O)c2ccc3c(c2)OCC(=O)N3)c1 | / | / | . | / | / | /
Cc1ccnc2nc(C(=O)OCC(=O)NC3CCCC(C)C3C)nn12 (stereo not given) | . | / | . | . | 1.46µM | /
Cc1ccc(COc2ccsc2-c2n[nH]c(=S)n2C)cc1 | . | 7.08µM | 14.1µM | . | . | 2.82µM
CCN(CC)c1ncnc2sc3c(c12)CCC3 | ? | . | ? | 15µM | ? | .
C=CCN(c1ccc(F)cc1)S(=O)(=O)c1cc(C(=O)NC2CCC(O)CC2)ccc1Cl (stereo not given) | ? | / | ? | . | . | /
CN(Cc1ccccc1)Cc1nc2c(c(=O)n(C)c(=O)n2C)n1Cc1ccccc1Cl | 25.9µM | . | . | 14.6µM | 11.6µM | .
CC(C)S(=O)(=O)C1=NSC2=NC(=O)/C(=C\c3ccc(-c4ccccc4)o3)C(=N)N21 | . | . | 25µM | . | ? | ?
CCn1c(SCC(=O)NNC(=O)c2ccc(C)cc2)nnc1C(C)C | ? | . | . | . | 10µM | .
COc1ccc(OC)c(Nc2nc(-c3sc(NC(=O)CC(C)C)nc3C)cs2)c1 | 15µM | . | ? | ? | 16µM | .
Cc1nn(-c2nnc(C)c(=O)[nH]2)c(C)c1SCC(=O)Nc1ccc(F)cc1 | . | . | . | . | . | ?
S=C(Nc1ccccc1)Nc1ccc(Cl)cn1 | 23µM | . | / | ? | 5.8µM | .
COC(=O)c1cc(S(=O)(=O)N2CCC(c3cc(OC)ccc3OC)C2)c[nH]1 (stereo not given) | 13µM | ? | . | ? | ? | .
C=C(Cl)CN1CCC(CC(N)=O)CC1 | / | / | . | / | / | /
CC(C)C(NC(=O)Nc1ccc(F)cc1)C(=O)N(C)C (stereo not given) | / | / | . | / | / | /
COc1ccc(-n2c(-c3cccc(C)c3[N+](=O)[O-])n[nH]c2=S)cc1 | . | . | . | . | . | 7.94µM
O=C(Nc1ccccc1F)N1CCN(c2ccc(Cl)cc2)CC1 | / | / | . | / | / | /
C/C(=N\Nc1nc2ccccc2s1)c1ccc2c(c1)OCO2 | ? | ? | . | ? | . | ?
COc1ccc(C)cc1-n1nnnc1SCc1nc(CC(C)C)no1 | / | / | . | / | / | /
CC1=C/C(=N\NC(=O)c2ccc(O)cc2)CC1 | . | ? | . | ? | . | 12.6µM
Fc1ccc(C2=NC(c3cccc(C(F)(F)F)c3)=Nc3ccccc3N2)cc1 | ? | / | . | / | 18µM | /
C=CCn1c(-c2cccs2)nc2ccccc21 | . | . | . | . | 21µM | .
O=C1CCC(c2ccccc2)=NN1c1ccccc1 | / | / | . | / | / | /
O=C(NC(=S)NCC1CCCO1)c1ccccc1Br (stereo not given) | . | . | . | . | . | ?
SMILES | TDP1 cell CPT | VP16 counter | ALOX12 inh | ELG1 repair inh | DT40 TDP1 no CPT | RORg inh
COc1ccc(S(=O)(=O)N2CCC(C(=O)NCCc3c[nH]c4ccccc34)CC2)cc1 | ? | . | . | . | . | .
CC(=O)c1ccn(S(=O)(=O)c2ccccc2)c1 | . | . | . | . | . | .
COc1ccc(C2c3cccn3CCN2S(=O)(=O)c2ccc([N+](=O)[O-])cc2)cc1 (stereo not given) | ? | / | . | / | ? | /
N#CCOc1ccc2c(=O)c(-c3ccccc3)c(C(F)(F)F)oc2c1 | / | / | . | / | / | /
CCn1c(O)c(N=N)c2ccccc21 | . | . | . | ? | . | .
COc1ccc2[nH]c3c(N4CCC(O)(c5cccc(C(F)(F)F)c5)CC4)ncnc3c2c1 | 20.6µM | ? | . | ? | 20.6µM | .
COc1ccc(-c2noc(-c3cccn3CC(=O)Nc3ccc(C)cc3C)n2)cc1F | / | / | . | / | / | /
COc1cccc(CNC(=O)c2ccc(-c3nc(CS(=O)c4ccccc4)c(C)o3)cc2)c1 (stereo not given) | ? | / | . | / | 16µM | /
